According to PubChem BioAssay (Tox21):
Results filed as inconclusive are left out. Where a call stands in place of a potency, no number is given. Active and inactive are the calls of the source. The call rests on the fitted dose curve.

These compounds were tested against Muscarinic acetylcholine receptor M1 (Homo sapiens) (UniProt P11229) (assay: Cholinergic receptor muscarinic 1 (CHRM1) small molecule antagonists, cell-based qHTS assay (AID 1963588; further: nearly all actives have a fitted effect of over 40% in size)). Conditions: CHRM1-CHO antagonist mode, calcium flux fluorescence; series mostly up to 61.5 µM.
Text: National Center for Advancing Translational Sciences [NCATS]
Division of Preclinical Innovation [DPI]
U.S. Environmental Protection Agency [EPA]
National Institutes of Environmental Health Sciences [NIEHS]
National Toxicology Program [NTP]
U.S. Food and Drug Administration [FDA]
The CHRM1 is a muscarinic receptor. This receptor plays a crucial role in learning and memory processes and has long been identified as a promising therapeutic target for the improvement of cognitive decline in Alzheimer's disease (AD). The CHRM1-CHO cell line stably expressing human muscarinic acetylcholine receptor M1 (CHRM1) can be used for screening agonists and antagonists of interactions between CHRM1 and its ligands. The CHRM1-CHO Calcium Flux Assay is a homogeneous fluorescence-based assay for detecting the intracellular calcium level using FDSS kinetic plate reader system.
Tox21 Assay Protocol Summary:
CHRM1-CHO cells were dispensed at 1000 cells/3uL/well in 1536-well black-clear bottom plates using a Multidrop Dispenser. After the assay plates were incubated at a 37 C/5% CO2 incubator for 18 h, 3 uL of Dye Loading Buffer was transferred to the assay plate by a Flying Reagent Dispenser. The assay plates were incubated at 37 C for 1h. For antagonist mode, 23 nL of compounds dissolved in DMSO, positive controls or DMSO only was transferred to the assay plate by a pin tool. After 5 min incubation at room temperature, 1.5 uL of acetylcholine at 50nM was added to each well. The fluorescence intensity in the plates was measured using FDSS 7000EX kinetic plate reader for 3 min at 1 sec intervals. Each test compound was measured at 15 concentrations in three independent runs.
Potency means the concentration at half of the fitted maximal effect.

Chain of Muscarinic acetylcholine receptor M1 (Homo sapiens) (P11229 whole entry, looked up): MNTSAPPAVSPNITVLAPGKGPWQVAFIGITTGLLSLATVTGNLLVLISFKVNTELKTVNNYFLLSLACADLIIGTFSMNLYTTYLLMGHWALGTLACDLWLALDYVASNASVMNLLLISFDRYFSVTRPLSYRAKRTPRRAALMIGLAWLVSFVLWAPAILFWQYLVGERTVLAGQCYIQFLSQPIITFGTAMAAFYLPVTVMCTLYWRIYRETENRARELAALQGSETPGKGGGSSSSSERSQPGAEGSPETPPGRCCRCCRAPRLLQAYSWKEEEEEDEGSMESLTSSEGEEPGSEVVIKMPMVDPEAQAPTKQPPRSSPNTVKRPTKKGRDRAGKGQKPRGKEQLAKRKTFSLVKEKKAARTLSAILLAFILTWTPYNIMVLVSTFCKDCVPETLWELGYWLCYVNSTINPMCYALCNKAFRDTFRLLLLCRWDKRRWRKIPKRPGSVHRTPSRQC

Structure (SMILES) | Potency
Cc1cccc([N+](=O)[O-])c1 | inactive
C(CCOCC1CO1)COCC1CO1 (stereo not given) | inactive
CCCCCCI | inactive
CS(=O)(=O)NC(=O)c1cc(Oc2ccc(C(F)(F)F)cc2Cl)ccc1[N+](=O)[O-] | inactive
CC(C)(C)C(=O)Cl | inactive
c1ccc(NNc2ccccc2)cc1 | inactive
N#CS | inactive
Clc1ccc(C(c2ccc(Cl)cc2)C(Cl)Cl)cc1 | 135 nM (active)
Nc1ncc([N+](=O)[O-])s1 | inactive
Cc1ccccc1[N+](=O)[O-] | inactive
Oc1ccccc1Cl | inactive
CCCBr | inactive
COC(=O)c1c(C(F)F)nc(C(F)(F)F)c(C2=NCCS2)c1CC(C)C | inactive
CC(=O)[C@H]1CC[C@H]2[C@@H]3CC[C@H]4C[C@](C)(O)CC[C@]4(C)[C@H]3CC[C@]12C | inactive
CN(C)CCC#N | inactive
N#CC(Cl)(Cl)Cl | inactive
NNC(=S)NN | inactive
O=S(=O)(c1ccc(Cl)cc1)c1cc(Cl)c(Cl)cc1Cl | inactive
Oc1ccc(Cl)c(Cl)c1 | inactive
Nc1ccc(-c2ccc(N)cc2)cc1 | inactive

Structure (SMILES) | Potency
COC(=O)c1ccccc1C(=O)OC | inactive
CC1=C(C(=O)Nc2ccccc2)SCCO1 | inactive
COCC(=O)N(c1c(C)cccc1C)[C@H](C)C(=O)OC | inactive
CN(C)NC(=O)CCC(=O)O | inactive
CCC[CH2][Sn]([Cl])([Cl])[Cl] | inactive
O=c1[nH]c2ccccc2c(=O)o1 | inactive
OC[C@@H](O)[C@H]1O[C@@H]2O[C@H](C(Cl)(Cl)Cl)O[C@@H]2[C@H]1O | inactive
NC(=S)c1c(Cl)cccc1Cl | inactive
CC(Cl)(Cl)C(=O)O | inactive
C=CCOC(N)=O | inactive
[Cl-].[Cl-].[Cl-].[Fe+3] | inactive
ClC1=C(Cl)[C@]2(Cl)[C@@H]3[C@@H](Cl)[C@H](Cl)C[C@@H]3[C@@]1(Cl)C2(Cl)Cl | inactive
Nc1ccc(N)cc1 | inactive
CC(COc1ccc(Oc2ccccc2)cc1)Oc1ccccn1 (stereo not given) | inactive
CCc1cccc(C)c1N(C(=O)CCl)C(C)COC (stereo not given) | inactive
Cc1cc(-c2ccc(N)c(C)c2)ccc1N | inactive
c1ccc2c(c1)oc1ccccc12 | inactive
Brc1ccc(Oc2ccccc2)cc1 | inactive
CNC(C)(C)Cc1ccccc1 | inactive
CN1CC[C@]23c4c5ccc(O)c4O[C@H]2[C@@H](O)CC[C@H]3[C@H]1C5 | inactive
